Source: PubChem BioAssay
Only some compounds are listed: those with a hit (about 8% of all), similar ones and a draw of the others.
MCF10A rereplic: A quantitative high throughput screen for small molecules that induce DNA re-replication in MCF 10a normal breast cells; MCF 10A DNA re-replication, Hoechst nuclear intensity, 48 h; Potency, µM (top dose mostly 46.1 µM), inactives show at the top dose activity, positive = re-replication, actives largely listed as activators; 2.9% of 350,000 active; AID 624296, 2012; further: % of control where 0% means no effect; nearly all actives have a fitted effect of over 50% in size
HT1080NT lethal: qHTS for induction of synthetic lethality in tumor cells producing 2HG: qHTS for the HT-1080-NT fibrosarcoma cell line | HT-1080-NT fibrosarcoma viability, CellTiter-Glo ATP luminescence, 48 h | 1.6% of 360,000 active | Potency, µM (doses to about 46.1 µM), for the others: at the top dose activity, negative = less viability, actives largely listed as cytotoxic | AID 686970, 2013;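 further: NT is the 2HG producing partner of a matched IDH1 knockdown line; 0% = DMSO-treated cells and -100% = media-only wells without cells; nearly all actives have a fitted effect of over 55% in size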
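HT-1080-NT; 750 cells/well; 5% FBS RPMI; 48 h compound, 37 degrees C; CellTiter-Glo luminescence; curve fitting and curve-class assignment.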
HT1080 IDH1KD tx: qHTS for induction of synthetic lethality in tumor cells producing 2HG: qHTS for the HT-1080-IDH1KD cell line. HT-1080 IDH1 knockdown viability, ATP luminescence, 48 h. Potency, µM (doses to about 46.1 µM), for inactives: at the top dose activity, negative = toxicity, most hits filed as cytotoxic. 2% of 360,000 active;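 further: 0% = DMSO wells and -100% = cell-free medium wells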
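% activity derives from luminescence (CellTiter-Glo), normalised to DMSO and no-cell wells. HT-1080-IDH1KD cells, 750/well, had 48 h compound exposure at 37 °C.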
SW480 rereplic: A quantitative high throughput screen for small molecules that induce DNA re-replication in SW480 colon adenocarcinoma cells | SW480 DNA re-replication, Hoechst DNA content imaging, 48 h | Potency, µM (highest dose often 46.1 µM), without a hit: at the highest dose re-replication activation, actives largely listed as activators | 1.8% of 340,000 active; further: % of control where 0% means no effect; nearly all actives have a fitted effect of over 55% in size
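SW480 cells exposed to compounds for 48 hr at 37 C, 5% CO2, then Hoechst-stained 40 min. Nuclear DNA content imaged by fluorescence scanning (405 nm excitation, 500-530 nm emission); re-replication scored as increased high-intensity nuclei.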
KB-3-1 tox: qHTS assay for MDR1-selective chemotherapeutics: Primary screen using the parental adenocarcinoma cell KB-3-1 | KB-3-1 viability, CellTiter-Glo ATP luminescence, 72 h | AID 1347075, 2019 | Potency, µM (titrated, usually from 46.1 µM), actives largely listed as cytotoxic | 1.4% of 400,000 active; further: on the % scale 0 is the no-effect control and ±100 the full control effect; nearly all actives have a fitted effect of over 60% in size
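Parental KB-3-1 adenocarcinoma cells in phenol-red-free DMEM with 10% FBS were pin-treated with compounds at several concentrations, incubated 72 h at 37 °C, and viability read by CellTiter-Glo luminescence; concentration-effect curves were fitted after normalization.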
KB-V1 cytotox: qHTS assay for MDR1-selective chemotherapeutics: Primary screen using the drug-selected MDR subline cells KB-V1. KB-V1 MDR cells viability, CellTiter-Glo, 72 h. Potency, µM (highest dose often 46.1 µM), hits mostly cytotoxic. 3.4% of 400,000 active; further: on the % scale 0 is the no-effect control and ±100 the full control effect; nearly all actives have a fitted effect of over 60% in size
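Cytotoxicity toward P-gp-expressing KB-V1 cells was determined as loss of CellTiter-Glo luminescence after 72 h at 37 degrees C. Compounds were tested in quantitative HTS format across a concentration range, with curves fitted to normalized data.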
* marks the source's active call; other numbers are inactive results; [ ] = another dose, or the depositor's remark. The call rests on the fitted dose curve; in most records, active means well fitted curve in the direction sought with a large enough effect; inconclusive means small, poorly fitted or top-dose-only effect, or another doubt; inactive means no such curve, though single readings can be large; an effect the other way counts as inactive or inconclusive. Potency means the concentration at half of the fitted maximal effect.

What do the screens show for `CCCNc1nc2c(c(=O)n(C)c(=O)n2C)n1CC(O)COc1ccccc1` (stereo not drawn)?
KB-3-1 tox: inactive; KB-V1 cytotox: 9.2µM*

What do the screens show for `Cc1cccc(-n2ncc3c(N4CC(C)CC(C)C4)ncnc32)c1` (stereo not drawn)?
MCF10A rereplic: 29%; HT1080NT lethal: 30%; HT1080 IDH1KD tx: 15%; SW480 rereplic: -2%; KB-3-1 tox: inactive; KB-V1 cytotox: inactive

Results for O=C(Nc1ccc2ccccc2c1)c1cn(-c2ccccc2)nc1-c1cccs1 ?
MCF10A rereplic: 15%; HT1080NT lethal: inconclusive; HT1080 IDH1KD tx: -18%; SW480 rereplic: 4%; KB-3-1 tox: inactive; KB-V1 cytotox: 18µM*

What do the screens show for `Cc1ccc(CCNC(=O)c2cn(C)c3ccc(S(=O)(=O)N(C)C4CCCCC4)cc3c2=O)cc1`?
KB-3-1 tox: inactive; KB-V1 cytotox: inactive

How did CN(C)c1ccc(/C=C/C(=O)c2cccc(Br)c2)cc1 do in these assays?
MCF10A rereplic: 16µM*; HT1080NT lethal: -4%; HT1080 IDH1KD tx: inconclusive; SW480 rereplic: inconclusive; KB-3-1 tox: inactive; KB-V1 cytotox: inconclusive

Results for Cc1ccc(Sc2c(C=O)c3ccccc3n2C)cc1 ?
MCF10A rereplic: inconclusive; HT1080NT lethal: inconclusive; HT1080 IDH1KD tx: inconclusive; SW480 rereplic: 15µM*; KB-3-1 tox: 23µM*; KB-V1 cytotox: inconclusive

Results for COc1ccc(Cl)cc1NC(=O)Cn1c(=O)n(Cc2ccco2)c(=O)c2cccnc21 ?
KB-3-1 tox: inactive; KB-V1 cytotox: inactive

How did CC(C)(C)OC(=O)N1CCC(NC(=O)c2nc[nH]c2C(=O)NCc2ccccc2)CC1 do in these assays?
MCF10A rereplic: 25%; HT1080NT lethal: -4%; HT1080 IDH1KD tx: -9%; SW480 rereplic: 5%; KB-3-1 tox: inactive; KB-V1 cytotox: inactive

How did Cc1cccc(NC(=O)NNC(=O)c2cc(-c3ccccc3Cl)nc3ccccc23)c1 do in these assays?
MCF10A rereplic: inconclusive; HT1080NT lethal: inconclusive; HT1080 IDH1KD tx: inconclusive; SW480 rereplic: 17%; KB-3-1 tox: inactive; KB-V1 cytotox: inactive

How did CN1C(=O)c2ccccc2Sc2ccc(NC(=O)NCc3cccc(Cl)c3)cc21 do in these assays?
KB-3-1 tox: inactive; KB-V1 cytotox: inactive

Results for O=C1CC(c2ccccc2)Cc2nc(NCc3ccco3)ncc21 (stereo not drawn) ?
MCF10A rereplic: 14%; HT1080NT lethal: -2%; HT1080 IDH1KD tx: -12%; SW480 rereplic: inconclusive; KB-3-1 tox: inactive; KB-V1 cytotox: 16µM*

Results for CSc1ccc(-c2nc(CSCC(=O)NCCCN3CCCC3=O)c(C)o2)cc1 ?
MCF10A rereplic: 1%; HT1080NT lethal: -5%; HT1080 IDH1KD tx: -6%; SW480 rereplic: inconclusive; KB-3-1 tox: inactive; KB-V1 cytotox: inactive

How did COc1cc2c(cc1OC)CN(c1nc(CN3CCOCC3)nc3sc4c(c13)CCC(C)C4)CC2 (stereo not drawn) do in these assays?
MCF10A rereplic: inconclusive; HT1080NT lethal: inconclusive; HT1080 IDH1KD tx: inconclusive; SW480 rereplic: inconclusive; KB-3-1 tox: inconclusive; KB-V1 cytotox: inactive

Results for Nc1ncnc(N)c1N=Nc1ccccc1 ?
MCF10A rereplic: -2%; HT1080NT lethal: inconclusive; HT1080 IDH1KD tx: 12µM*; SW480 rereplic: inconclusive; KB-3-1 tox: inconclusive; KB-V1 cytotox: inactive

Results for CC1(C)CC(N=Cc2c(O)n(Cc3ccc4c(c3)OCO4)c(=O)c3ccccc23)CC(C)(C)N1 ?
MCF10A rereplic: 0%; HT1080NT lethal: 18µM*; HT1080 IDH1KD tx: 7.3µM*; SW480 rereplic: inconclusive; KB-3-1 tox: inactive; KB-V1 cytotox: inactive

Results for COc1cc(OC)c(N(C)C(=O)Cn2ncc3c([nH]c4ccccc43)c2=O)cc1Cl ?
KB-3-1 tox: inactive; KB-V1 cytotox: inactive

Results for CCS(=O)(=O)N1CCC(C(=O)NCCc2ccc(C)cc2)CC1 ?
MCF10A rereplic: 28%; HT1080NT lethal: -2%; HT1080 IDH1KD tx: 0%; SW480 rereplic: -2%; KB-3-1 tox: inactive; KB-V1 cytotox: inactive

What do the screens show for `CC1CN(c2nn3c(=O)c4ccccc4nc3c3ccccc23)CC(C)O1` (stereo not drawn)?
MCF10A rereplic: -9%; HT1080NT lethal: -4%; HT1080 IDH1KD tx: 0%; SW480 rereplic: -15%; KB-3-1 tox: inconclusive; KB-V1 cytotox: 21µM*

How did CC(C)Oc1ccc(CNC(=O)C2CCN(C(=O)N3CC(C)Oc4ccccc43)CC2)cc1 (stereo not drawn) do in these assays?
KB-3-1 tox: inactive; KB-V1 cytotox: inactive

What do the screens show for `Cc1c(Cl)cccc1NC(=O)c1ccc2c(c1)CCN2S(=O)(=O)c1ccccc1`?
KB-3-1 tox: inactive; KB-V1 cytotox: inactive

Results for O=C(NC(=S)Nc1ccccc1N1CCCC1)c1ccc(-c2cccc([N+](=O)[O-])c2)o1 ?
MCF10A rereplic: 4%; HT1080NT lethal: inconclusive; HT1080 IDH1KD tx: inconclusive; SW480 rereplic: 21µM*; KB-3-1 tox: inconclusive; KB-V1 cytotox: 16µM*

What do the screens show for `CC(=O)Oc1ccc(-c2ccc(C(=O)OCC(=O)N(C)CC(=O)Nc3ccccc3Cl)cc2)cc1`?
MCF10A rereplic: inconclusive; HT1080NT lethal: 18µM*; HT1080 IDH1KD tx: inconclusive; SW480 rereplic: -2%; KB-3-1 tox: inactive; KB-V1 cytotox: inactive

How did O=C(Cc1cccc(F)c1)NO do in these assays?
HT1080NT lethal: 17%; HT1080 IDH1KD tx: 23%

What do the screens show for `COc1cc2c(C#CCO)c(-c3ccc(C#N)cc3)oc(=O)c2cc1OC`?
MCF10A rereplic: -12%; HT1080NT lethal: 20%; HT1080 IDH1KD tx: -4%; SW480 rereplic: -2%; KB-3-1 tox: inactive; KB-V1 cytotox: inactive

What do the screens show for `CCc1ccc(CN(Cc2cccnc2)C(=O)/C=C/c2ccc(OC)cc2)cc1`?
MCF10A rereplic: 18µM*; HT1080NT lethal: inconclusive; HT1080 IDH1KD tx: inconclusive; SW480 rereplic: 16%; KB-3-1 tox: inactive; KB-V1 cytotox: inconclusive
